“And” between values parts separate entries of the source, which are not always exact repeats. Identical values can stand only once. Values without a mark were called inactive. The source made the active and inactive calls.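 The calls were made as follows, unless noted: active = inhibition above 54%, about 3 SD of non-fluorescent compounds; inactive = the rest.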
These molecules were tested against Beta-2 adrenergic receptor (Homo sapiens) (UniProt P07550) (assay: agonist-induced loss of surface beta2AR – cell-based, FAP fluorogen, flow cytometry, validation set, pilot screen (AID 504459;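 active = percent response above 42, roughly 3 SD of non-fluorescent test compounds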;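 also: agonist-driven loss of surface beta2AR via internalization measured by FAP dye flow cytometry; reference of the scale not given here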)). Details: Am2.2-beta2AR cells, at 10 µM, stronger effect = higher value.
Chain of Beta-2 adrenergic receptor (Homo sapiens) (P07550 whole entry, looked up): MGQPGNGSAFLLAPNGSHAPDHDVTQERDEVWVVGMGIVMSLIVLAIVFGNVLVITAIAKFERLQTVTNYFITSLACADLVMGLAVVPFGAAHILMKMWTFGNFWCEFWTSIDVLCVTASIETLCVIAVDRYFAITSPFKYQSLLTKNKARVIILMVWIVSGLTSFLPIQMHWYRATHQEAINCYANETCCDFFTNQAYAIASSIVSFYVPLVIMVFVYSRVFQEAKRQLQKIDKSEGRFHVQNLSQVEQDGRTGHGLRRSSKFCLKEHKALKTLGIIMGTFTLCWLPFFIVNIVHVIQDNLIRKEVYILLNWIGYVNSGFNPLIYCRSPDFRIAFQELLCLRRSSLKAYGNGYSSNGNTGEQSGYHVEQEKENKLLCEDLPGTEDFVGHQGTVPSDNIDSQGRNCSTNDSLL

| Compound | response |
| --- | --- |
| NS(=O)(=O)c1cc2c(cc1Cl)NC(C1C[C@H]3C=C[C@@H]1C3)NS2(=O)=O (stereo partly drawn) | -2.86% |
| CC(=O)NC1C(OCc2ccccc2)OC(COC(C)=O)C(OC(C)=O)C1OC(C)=O (stereo not drawn) | 1.83% |
| O=CNC1CCCc2c1[nH]c1ccc(Cl)cc21 (stereo not drawn) | 3.11% |
| O=C(O)CP(=O)(O)O | 6.2% |
| Cc1cccc(Nc2ccccc2C(=O)O)c1C | -5.24% |
| CC1(C)CC(NCc2ccccc2)CCO1 (stereo not drawn) | -7.51% |
| Cc1ccccc1C(=O)NCC(=O)O | 2.69% |
| CCOc1cc2c3c(c1)C(C)=CC(C)(C)N3C(=O)C2=O | 23% |
| O=C(N1CCCC1)C12CC3CC(C1)CC(C(=O)N1CCCC1)(C3)C2 | -2.88% |
| O=C(NC(Nc1ccccn1)C(Cl)(Cl)Cl)c1ccccc1 (stereo not drawn) | 1.87% |
| COc1cc(NC(=S)NC(=O)c2cccs2)ccc1NC(=O)C(C)C | -2.44% |
| COc1ccc(CCN(C)CCCC(C#N)(c2cc(OC)c(OC)c(OC)c2)C(C)C)cc1OC (stereo not drawn) | -12.7% |
| O=C1C(Cc2c[nH]c3ccccc23)NC(=S)N1Cc1ccccc1 (stereo not drawn) | 3.86% |
| CC(C)(C)C(=O)NC(=S)NNC(=O)c1ccncc1 | -25% |
| CCOC(=O)N1CCN(Cc2nc(Cc3cccc(F)c3)no2)CC1 | 0.58% |
| C[C@@H]1C[C@H](Nc2ccccc2)c2ccccc2N1C(=O)c1cccnc1 | 2.27% |
| OC(CCN1CCCC1)(c1ccccc1)C1CCCCC1 (stereo not drawn) | 6.72% |
| Cc1cc(Cl)cc2c1NC(=O)[C@]21[C@@H]2C(=O)N(Cc3ccccc3)C(=O)[C@@H]2[C@@H]2CCCN21 | -4.55% |
| O=C(/C=C/c1ccco1)Nc1ccccc1C(=O)O | 5.64% |
| CC(C)c1ccc(/C=C/C(=O)O)cc1 | 3.14% |

| Compound | response |
| --- | --- |
| CCN(CC)CC(=O)Nc1c(C)cccc1C | -4.24% and -9.06% |
| CC1=C(C)C(=O)C(CCCCC#CCCCC#CCO)=C(C)C1=O | -12.4% |
| COc1cc(C=NCC2OCCc3ccccc32)cc(OC)c1 (stereo not drawn) | 4.4% |
| CN(C)CCCN1c2ccccc2CCc2ccccc21 | 2.45% |
| COc1ccc2nc(S(=O)Cc3ncc(C)c(OC)c3C)[nH]c2c1 (stereo not drawn) | 24.8% |
| COc1ccc(CNCCC2(C(C)C)CCOC(C)(C)C2)cc1 (stereo not drawn) | -6.71% |
| COc1cccc(CN2C(=O)N(C(C)C)C(N(O)C(=O)NC(C)C)C2(C)C)c1OC (stereo not drawn) | -7.26% |
| Cc1ccc(S(=O)(=O)N[C@@H](Cc2ccccc2)C(=O)CCl)cc1 | 11.3% |
| COCCN(CCOC)Cc1c(C)[nH]c2c(C)c(C)ccc2c1=O | 4.86% |
| CCOC(=O)C(NC(=O)CCC(=O)Nc1ccc(S(N)(=O)=O)cc1)C(O)c1ccccc1 (stereo not drawn) | -25.5% |
| Cc1ccccc1N1C(N)=NC(N)=NC1(C)C | 7.98% |
| CC1Cc2ccccc2N1NC(=O)c1ccc(Cl)c(S(N)(=O)=O)c1 (stereo not drawn) | -28.6% |
| CC1=C(/C=C/C(C)=C/C=C/C(C)=C/C(=O)O)C(C)(C)CCC1 | -11.2% |
| N/C(=N\OC(=O)/C=C/c1ccccc1)c1ccc(Br)cc1 | 0.58% |
| CCOc1ccc(C(=O)C(C)=O)c(OCC)c1 | -2.34% |
| COc1ccc(C=O)c(OC)c1 | -22.1% |
| CC1=NN(c2ccccc2)C(=O)C1 | 3.52% |
| COCC1CCCN(Cc2cn[nH]c2-c2cc3ccccc3o2)C1 (stereo not drawn) | -14.2% |
| CC1(C)CC(=O)C(C2=NC(C)(C)Cc3ccccc32)=C(O)C1 | -9.99% |

These molecules were tested against AP-2 complex subunit beta (Homo sapiens) (UniProt P63010) (assay: beta-arrestin/AP2 interaction blockers – biochemical, validation set, GST-AP2 beads, flow cytometry, pilot screen (AID 504541;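 also: AP2 carries R879A mutation and is captured from E. coli lysate; bead-bound FITC arrestin peptide fluorescence measuring arrestin peptide binding to AP2; 0% = DMSO wells and 100% = excess unlabeled arrestin peptide control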)). Details: FITC arrestin peptide, at 10 µM, stronger effect = higher value, AP2 beta2 appendage fragment, R879A mutant.
Chain of AP-2 complex subunit beta (Homo sapiens) (P63010 whole entry, looked up, the tested form may be a part, one chain of several): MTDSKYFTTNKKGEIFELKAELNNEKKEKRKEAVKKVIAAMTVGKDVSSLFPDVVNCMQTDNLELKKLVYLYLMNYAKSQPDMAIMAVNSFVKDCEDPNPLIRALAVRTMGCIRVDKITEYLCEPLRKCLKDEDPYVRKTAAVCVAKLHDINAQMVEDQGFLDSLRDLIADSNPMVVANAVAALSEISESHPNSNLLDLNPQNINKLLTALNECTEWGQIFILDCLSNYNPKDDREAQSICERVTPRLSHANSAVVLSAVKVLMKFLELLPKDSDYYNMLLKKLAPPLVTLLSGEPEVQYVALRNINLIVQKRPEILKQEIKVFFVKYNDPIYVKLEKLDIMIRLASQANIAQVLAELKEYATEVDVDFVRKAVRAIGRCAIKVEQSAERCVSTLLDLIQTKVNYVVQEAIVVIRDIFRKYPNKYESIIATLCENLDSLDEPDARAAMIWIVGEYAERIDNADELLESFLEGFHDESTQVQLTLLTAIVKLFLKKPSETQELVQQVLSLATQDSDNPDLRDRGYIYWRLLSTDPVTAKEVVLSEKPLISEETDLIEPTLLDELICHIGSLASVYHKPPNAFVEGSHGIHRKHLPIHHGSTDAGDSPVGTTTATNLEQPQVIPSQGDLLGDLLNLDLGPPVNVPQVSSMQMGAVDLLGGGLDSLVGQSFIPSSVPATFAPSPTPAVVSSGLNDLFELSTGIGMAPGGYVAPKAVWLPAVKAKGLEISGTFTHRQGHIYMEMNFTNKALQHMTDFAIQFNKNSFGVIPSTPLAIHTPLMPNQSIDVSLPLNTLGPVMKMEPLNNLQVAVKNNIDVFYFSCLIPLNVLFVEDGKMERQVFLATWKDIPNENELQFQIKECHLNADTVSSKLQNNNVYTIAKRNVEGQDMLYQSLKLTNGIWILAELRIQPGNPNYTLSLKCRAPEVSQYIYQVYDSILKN

| Compound | inhibition |
| --- | --- |
| NS(=O)(=O)c1cc2c(cc1Cl)NC(C1C[C@H]3C=C[C@@H]1C3)NS2(=O)=O (stereo partly drawn) | 11.5% |
| CC(=O)NC1C(OCc2ccccc2)OC(COC(C)=O)C(OC(C)=O)C1OC(C)=O (stereo not drawn) | -2% |
| O=CNC1CCCc2c1[nH]c1ccc(Cl)cc21 (stereo not drawn) | -3.47% |
| O=C(O)CP(=O)(O)O | 3.17% |
| Cc1cccc(Nc2ccccc2C(=O)O)c1C | -8.96% |
| CC1(C)CC(NCc2ccccc2)CCO1 (stereo not drawn) | 60.9% (active) |
| Cc1ccccc1C(=O)NCC(=O)O | -5.73% |
| CCOc1cc2c3c(c1)C(C)=CC(C)(C)N3C(=O)C2=O | 51.5% |
| O=C(N1CCCC1)C12CC3CC(C1)CC(C(=O)N1CCCC1)(C3)C2 | -3.27% |
| O=C(NC(Nc1ccccn1)C(Cl)(Cl)Cl)c1ccccc1 (stereo not drawn) | -6.1% |
| COc1cc(NC(=S)NC(=O)c2cccs2)ccc1NC(=O)C(C)C | -6.94% |
| COc1ccc(CCN(C)CCCC(C#N)(c2cc(OC)c(OC)c(OC)c2)C(C)C)cc1OC (stereo not drawn) | -7.98% |
| O=C1C(Cc2c[nH]c3ccccc23)NC(=S)N1Cc1ccccc1 (stereo not drawn) | 2.2% |
| CC(C)(C)C(=O)NC(=S)NNC(=O)c1ccncc1 | -3.36% |
| CCOC(=O)N1CCN(Cc2nc(Cc3cccc(F)c3)no2)CC1 | -8.69% |
| C[C@@H]1C[C@H](Nc2ccccc2)c2ccccc2N1C(=O)c1cccnc1 | 19.6% |
| OC(CCN1CCCC1)(c1ccccc1)C1CCCCC1 (stereo not drawn) | 34.9% |
| Cc1cc(Cl)cc2c1NC(=O)[C@]21[C@@H]2C(=O)N(Cc3ccccc3)C(=O)[C@@H]2[C@@H]2CCCN21 | -2.45% |
| O=C(/C=C/c1ccco1)Nc1ccccc1C(=O)O | -15.5% |
| CC(C)c1ccc(/C=C/C(=O)O)cc1 | 3.59% |

| Compound | inhibition |
| --- | --- |
| CCN(CC)CC(=O)Nc1c(C)cccc1C | -9.42% and -7.53% |
| CC1=C(C)C(=O)C(CCCCC#CCCCC#CCO)=C(C)C1=O | -0.87% |
| COc1cc(C=NCC2OCCc3ccccc32)cc(OC)c1 (stereo not drawn) | 17.8% |
| CN(C)CCCN1c2ccccc2CCc2ccccc21 | 4.55% |
| COc1ccc2nc(S(=O)Cc3ncc(C)c(OC)c3C)[nH]c2c1 (stereo not drawn) | -8.15% |
| COc1ccc(CNCCC2(C(C)C)CCOC(C)(C)C2)cc1 (stereo not drawn) | -2.2% |
| COc1cccc(CN2C(=O)N(C(C)C)C(N(O)C(=O)NC(C)C)C2(C)C)c1OC (stereo not drawn) | -6.77% |
| Cc1ccc(S(=O)(=O)N[C@@H](Cc2ccccc2)C(=O)CCl)cc1 | -2.91% |
| COCCN(CCOC)Cc1c(C)[nH]c2c(C)c(C)ccc2c1=O | -8.42% |
| CCOC(=O)C(NC(=O)CCC(=O)Nc1ccc(S(N)(=O)=O)cc1)C(O)c1ccccc1 (stereo not drawn) | 5.81% |
| Cc1ccccc1N1C(N)=NC(N)=NC1(C)C | -7.13% |
| CC1Cc2ccccc2N1NC(=O)c1ccc(Cl)c(S(N)(=O)=O)c1 (stereo not drawn) | 7.39% |
| CC1=C(/C=C/C(C)=C/C=C/C(C)=C/C(=O)O)C(C)(C)CCC1 | -5.9% |
| N/C(=N\OC(=O)/C=C/c1ccccc1)c1ccc(Br)cc1 | 40.4% |
| CCOc1ccc(C(=O)C(C)=O)c(OCC)c1 | -2.17% |
| COc1ccc(C=O)c(OC)c1 | 62.3% (active) |
| CC1=NN(c2ccccc2)C(=O)C1 | -6.32% |
| COCC1CCCN(Cc2cn[nH]c2-c2cc3ccccc3o2)C1 (stereo not drawn) | 0.03% |
| CC1(C)CC(=O)C(C2=NC(C)(C)Cc3ccccc32)=C(O)C1 | 17.9% |

Reference: PubChem BioAssay
